Test results published in PubChem BioAssay (NCATS).
Results filed as inconclusive are left out. Values without a mark were called inactive. The call rests on the fitted dose curve; in most records, active means well fitted inhibition curve with a large enough effect; inconclusive means small, poorly fitted or top-dose-only effect; inactive means flat fitted curve, though single readings scatter.

Tested on: CP185
Experiment: qHTS profiling for inhibitors of Plasmodium falciparum proliferation (AID 504749);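 further: 0% = DMSO vehicle and full inhibition = artemisinin control; nearly all actives have a fitted effect of over 60% in size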
Details: P. falciparum in erythrocytes, SYBR Green DNA, 72 h; series mostly up to 28.7 µM; activity, negative = inhibition: at the top concentration
How it was run: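 In a 72 h erythrocytic culture (37 C, humidified, 5% CO2) at 2.5% hematocrit and 0.3% starting parasitemia, compounds were tested; SYBR Green I in detergent lysis buffer stained parasite DNA overnight.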

| SMILES | activity, negative = inhibition |
| --- | --- |
| CNc1c2c(nn1C)CCCC2 | 8.68% |
| NC(=O)CC[C@@H](N)C(=O)O | 8.15% |
| Cc1c(C(=O)NCCO)[n+](=O)c2ccccc2n1[O-] | 7.94% |
| CCCCOC(=O)c1ccc(N)cc1 | 11% |
| CCCCCCCC(=O)OCC(O)CO (stereo not given) | 7.26% |
| CCOc1cc(NC(C)=O)ccc1C(=O)OC | 8.15% |
| C[C@@H](N)C(=O)O | 20.7% |
| CC(N)CCCC(C)(C)O (stereo not given) | 9.03% |
| O=C(O)Cc1ccc(CCNS(=O)(=O)c2ccc(Cl)cc2)cc1 | 6.43% |
| COC(=O)c1cccnc1 | -0.67% |
| O=C(Cn1ccnc1[N+](=O)[O-])NCCO | -2.15% |
| Cc1ccc(S(=O)(=O)NC(=O)NC2CCCCC2)cc1 | 3.31% |
| C[N+](C)(C)CC[N+]1(C)Cc2c(Cl)c(Cl)c(Cl)c(Cl)c2C1 | 7.19% |
| O=C(O)CCC(=O)O | 4.57% |
| NC(=O)NS(=O)(=O)c1ccc(N)cc1 | 4.42% |
| O=C(/C=C/c1ccccc1)OCc1ccccc1 | 3.26% |
| COc1cc(C(=O)NCCCCCC(=O)O)cc(OC)c1OC | 4.1% |
| O[C@@H]1CO[C@H]2[C@@H]1OC[C@@H]2O | 7.39% |
| O=C(O)c1ccc(OCCCOc2ccc(C(=O)O)cc2)cc1 | 6.08% |
| CC(=O)NS(=O)(=O)c1ccc(N)cc1 | 1.24% |
| CC(=O)Nc1ccc(C(=O)O)cc1 | 1.42% |
| CC1CCc2cc(F)cc3c(=O)c(C(=O)O)cn1c23 (stereo not given) | 4.7% |
| CCc1cccc(CC)c1NC(=O)CN(CC(=O)O)CC(=O)O | 12.8% [at 12.8 µM] |
| O=c1[nH]c(=O)c2ccccc2o1 | 1.47% |
| CN/C(=C\[N+](=O)[O-])NCCSCc1csc(CN(C)C)n1 | 2.71% [at 12.8 µM] |
